Potency and outcome data for 8 compounds are collected here from PubChem BioAssay (Tox21).

Values joined by “and” are separate entries in the source; they are usually repeats but may differ in a detail not shown here. Equal entries are not always repeated. Records with an inconclusive call do not appear. Active and inactive are the calls of the source. Unless noted, calls come from the whole dose curve; as a rule, active = well fitted curve in the direction sought with a large enough effect in the repeat runs; inconclusive = weak or mixed curves; inactive = no such curve, though single readings can be large; an effect the other way counts as inactive or inconclusive.

Test [1] can be described thus: qHTS assay to identify small molecule antagonists of the sonic hedgehog signaling (Shh) pathway (AID 1259369; calls by dose curve; note: nearly all actives have a fitted effect of over 45% in size; note: potency is the fitted concentration of half-maximal effect). The method in brief:
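3T3Gli1-Luc, conditioned-medium-stimulated, 24hr cpd, 37C/5% CO2; Gli1-driven firefly Luc luminescence after 30min RT with luciferase reagent. Cells plated 4hr before cpd.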
(qHTS replaces the single test concentration by a dilution series.)

Test [2] deals with Estrogen receptor beta (Homo sapiens) (UniProt Q92731). The experiment in a line: qHTS assay to identify small molecule agonists of the estrogen receptor beta (ER-beta) signaling pathway (AID 1259377; active = well fitted activation curve with a large enough effect in the signal ratio in the repeat runs, not every such curve was filed as active; the % refers to the signal ratio). The method in brief:
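HEK293T ER-beta-UAS-bla; 2% charcoal-stripped FBS; cells pre-incubated 6 hr, compound 16 hr, 37C/5% CO2; LiveBLAzer B/G FRET substrate 2 h RT; fluorescence intensity read.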

For test [3] the target is unchanged. The experiment in a line: qHTS assay to identify small molecule antagonists of the estrogen receptor beta (ER-beta) signaling pathway (AID 1259378; active = well fitted inhibition curve with a large enough effect in the signal ratio in the repeat runs, not every such curve was filed as active; the % refers to the signal ratio). The method in brief: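 ER-beta-UAS-bla HEK293T (GripTite) cells in 2% charcoal-stripped FBS medium were preincubated 6 hr at 37C, dosed with compound, then stimulated with 1 nM E2 (final) for 16 hr; beta-lactamase reporter read by B/G FRET fluorescence after 2 hr substrate loading.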

Test [4] in a line: qHTS assay to identify small molecule agonists of the androgen receptor (AR) signaling pathway in the presence of an antagonist - cell viability counter screen (AID 1259379). Note: nearly all actives have a fitted effect of over 25% in size. Note: potency is the fitted concentration of half-maximal effect. The gist of the method:
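Cells: MDA-kb2 (MMTV-luc, AR and GR elements), 3,000/well, 5 hr settle. Added: nilutamide 3.0uM final, then compounds (15 conc.). Incubation: 16 hr, 37C, no CO2. Read-out: CellTiter-Fluor, 1 hr, fluorescence.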

Test [5] in a line: qHTS assay to identify small molecule agonists of the estrogen receptor beta (ER-beta) signaling pathway - cell viability counter screen (AID 1259380). Note: nearly all actives have a fitted effect of over 30% in size. The method in brief:
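HEK293T ER-beta-UAS-bla; 2% CS-FBS; 6 hr pre-plate, 16 hr cpd at 37C/5% CO2; LiveBLAzer read first, then CellTiter-Glo 30 min RT, luminescence.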

Test [6] is described as follows: qHTS assay to identify small molecule antagonists of the estrogen receptor beta (ER-beta) signaling pathway - cell viability counter screen (AID 1259382). Note: series mostly up to about 92 µM; nearly all actives have a fitted effect of over 55% in size. The method in brief: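 Cells: ER-beta-UAS-bla HEK293T, 2,000/well, 2% CS-FBS, 6 hr settle. Cpd + E2 (1nM final), 16 hr, 37C/5% CO2. Bla FRET substrate 2 hr RT, then CellTiter-Glo 30 min RT, luminescence.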
Test [7] is described as follows: qHTS assay to identify small molecule agonists or antagonists of the thyroid stimulating hormone receptor (TSHR) signaling pathway - wild type cell line counter screen (AID 1259384; calls by dose curve). The method in brief:
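Wild-type HEK293 cells were plated 18 h at 37 C/5% CO2, pin-dosed with compound plus Ro20-1724 medium, held 30 min at room temperature, then given cAMP-d2 and anti-cAMP-cryptate; fluorescence was read after 1 h. Fifteen concentrations, triplicate.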

The target of test [8] is Thyrotropin receptor (Homo sapiens) (UniProt P16473). The experiment in a line: qHTS assay to identify small molecule antagonists of the thyroid stimulating hormone receptor (TSHR) signaling pathway (AID 1259385; calls by dose curve; note: nearly all actives have a fitted effect of over 20% in size). The method in brief:
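TSHR-HEK293 cells were plated and held 18 h at 37C/5% CO2, then given compound plus Ro20-1724 and stimulated with TSH at 1.5 ng/mL final. After 30 min at room temperature, cAMP was detected with cAMP-d2/anti-cAMP-cryptate (1 h) by fluorescence.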

A short description of test [9]: qHTS assay to identify small molecule agonists of the estrogen receptor alpha (ER-alpha) signaling pathway in the presence of an antagonist - cell viability counter screen (AID 1259386).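 Note: series mostly up to about 92 µM; cells exposed to compounds for 22 h at 37 °C before the viability read; nearly all actives have a fitted effect of over 30% in size.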 The gist of the method:
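VM7Luc4E2, stripped-serum pre-culture 5 d; 24hr plating; +ICI-182,780 10.0nM final; cpds 15 conc, 22hr, 37C/5% CO2; CellTiter-Fluor added at 21hr, fluorescence 1hr later.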

In test [10] the target is Progesterone receptor (Homo sapiens) (UniProt P06401). The experiment in a line: qHTS assay to identify small molecule agonists of the progesterone receptor (PR) signaling pathway (AID 1346784; calls by dose curve; note: nearly all actives have a fitted effect of over 30% in size). The gist of the method:
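Beta-lactamase reporter read-out: after 16 hr compound treatment at 37C and a further 2 hr at room temperature with LiveBLAzer B/G FRET substrate, fluorescence was measured in PR-UAS-bla HEK 293T cells grown in 2% charcoal-stripped serum.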

Test [11] has the same target. The experiment in a line: qHTS assay to identify small molecule antagonists of the progesterone receptor (PR) signaling pathway (AID 1346795; active = well fitted inhibition curve with a large enough effect in the signal ratio in the repeat runs, not every such curve was filed as active; the % refers to the signal ratio). The gist of the method: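 Read-out is fluorescence from the LiveBLAzer B/G FRET substrate, cleaved by a UAS-controlled beta-lactamase in PR-UAS-bla HEK293T cells after 16 hr exposure to compound plus 1 nM promegestone (final), followed by 2 hr at room temperature.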

Test [12] in a line: qHTS assay to identify small molecule agonists of the progesterone receptor (PR) signaling pathway - cell viability counter screen (AID 1346799; calls by dose curve; note: nearly all actives have a fitted effect of over 45% in size; note: potency is the fitted concentration of half-maximal effect). The gist of the method:
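Luminescence from CellTiter-Glo, added after the beta-lactamase FRET read in the same wells, gave cytotoxicity in PR-UAS-bla HEK293T cells treated with compounds for 16 hr at 37C.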

Test [13] in a line: qHTS assay to identify small molecule antagonists of the TGF-beta/Smad signaling pathway - cell viability counter screen (AID 1346824). Note: nearly all actives have a fitted effect of over 50% in size. The gist of the method: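 SBE-bla HEK 293T cells were plated overnight at 37 C, then given compounds in DMSO plus TGF-beta1 (added as 0.25 ng/mL solution) for 5 hr. After the bla read, CellTiter-Glo was added to the same wells and luminescence read after 30 min at room temperature.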

Test [14] is described as follows: qHTS assay to identify small molecule agonists of the TGF-beta/Smad signaling pathway - cell viability counter screen (AID 1346829). Note: top concentration of the series differs between compounds; nearly all actives have a fitted effect of over 45% in size. The gist of the method:
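HEK 293T SBE-bla line, 5 hr compound exposure at 37 C, multiplexed CellTiter-Glo viability read by luminescence.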

A short description of test [15]: qHTS assay to identify small molecule agonists of the TGF-beta/Smad signaling pathway (AID 1346859; active = well fitted activation curve with a large enough effect in the signal ratio in the repeat runs, not every such curve was filed as active; the % refers to the signal ratio; note: series mostly up to about 77 µM). The gist of the method: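 SBE-bla HEK 293T, 4,000 cells/well, plated o/n; cpd in DMSO, 5 hr, 37 C/5% CO2; B/G FRET substrate 2 hr RT; ex 405, em 460/530 nm.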
Test [16] concerns the target Thyrotropin-releasing hormone receptor (Homo sapiens) (UniProt P34981). The experiment in a line: qHTS assay to identify small molecule antagonists of the thyrotropin-releasing hormone receptor (TRHR) signaling pathway (AID 1346877; active = well fitted inhibition curve with a large enough effect in the repeat runs, not every such curve was filed as active; note: series mostly up to about 51 µM). The gist of the method: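 Intracellular calcium fluorescence, read kinetically every second over 3 min, reports TRH-evoked signalling in HEK293 cells carrying TRHR. Test compounds were added 5 min ahead of a 1 nM TRH challenge.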

Test [17] has the same target. The experiment in a line: qHTS assay to identify small molecule agonists of the thyrotropin-releasing hormone receptor (TRHR) signaling pathway (AID 1346891; calls by dose curve; note: series mostly up to about 58 µM). The gist of the method:
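Intracellular calcium rise, read as fluorescence every second for 3 min, served as the agonist signal in dye-loaded HEK293 cells expressing TRHR; each compound ran at 15 concentrations in triplicate.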

Test [18] deals with Estrogen receptor (Homo sapiens) (UniProt P03372). The experiment in a line: qHTS assay to identify small molecule agonists of the estrogen receptor alpha (ER-alpha) signaling pathway in the presence of an antagonist (AID 1259383; calls by dose curve; note: top concentration of the series differs between compounds; nearly all actives have a fitted effect of over 15% in size). The method in brief: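 VM7Luc4E2, endog. ER-alpha + 4×ERE-luc; charcoal-stripped FBS, phenol red-free, 5 d; 24hr plating; +10.0nM ICI-182,780 (final); cpds 15 conc, 22hr, 37C/5% CO2; ONE-Glo luminescence.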
Chain of Estrogen receptor (Homo sapiens) (P03372 whole entry, looked up): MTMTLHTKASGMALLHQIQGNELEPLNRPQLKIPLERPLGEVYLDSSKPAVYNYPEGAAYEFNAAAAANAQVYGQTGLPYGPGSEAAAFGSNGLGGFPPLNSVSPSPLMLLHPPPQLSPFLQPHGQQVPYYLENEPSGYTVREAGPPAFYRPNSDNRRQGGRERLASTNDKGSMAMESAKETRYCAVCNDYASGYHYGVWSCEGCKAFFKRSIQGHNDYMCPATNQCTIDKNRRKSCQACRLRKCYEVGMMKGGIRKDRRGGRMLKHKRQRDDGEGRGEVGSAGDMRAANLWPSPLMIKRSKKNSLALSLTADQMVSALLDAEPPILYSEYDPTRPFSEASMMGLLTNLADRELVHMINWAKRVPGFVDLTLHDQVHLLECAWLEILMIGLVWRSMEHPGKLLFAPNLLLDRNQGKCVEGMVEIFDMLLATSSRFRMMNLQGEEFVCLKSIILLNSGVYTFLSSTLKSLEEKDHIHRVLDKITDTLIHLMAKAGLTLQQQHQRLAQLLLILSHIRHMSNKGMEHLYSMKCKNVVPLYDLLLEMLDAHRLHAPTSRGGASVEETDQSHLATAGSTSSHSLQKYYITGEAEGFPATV

Test [19] is described as follows: qHTS assay to identify small molecule antagonists of the progesterone receptor (PR) signaling pathway - cell viability counter screen (AID 1346798). Note: series mostly up to about 92 µM; nearly all actives have a fitted effect of over 50% in size. The method in brief: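 HEK293T PR-UAS-bla, 2% charcoal-stripped FBS; 4 hr pre-plate; cpd + R5020, 16 h 37C; LiveBLAzer read first; then CellTiter-Glo 30 min RT, luminescence.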

Chain of Thyrotropin-releasing hormone receptor (Homo sapiens) (P34981 whole entry, looked up): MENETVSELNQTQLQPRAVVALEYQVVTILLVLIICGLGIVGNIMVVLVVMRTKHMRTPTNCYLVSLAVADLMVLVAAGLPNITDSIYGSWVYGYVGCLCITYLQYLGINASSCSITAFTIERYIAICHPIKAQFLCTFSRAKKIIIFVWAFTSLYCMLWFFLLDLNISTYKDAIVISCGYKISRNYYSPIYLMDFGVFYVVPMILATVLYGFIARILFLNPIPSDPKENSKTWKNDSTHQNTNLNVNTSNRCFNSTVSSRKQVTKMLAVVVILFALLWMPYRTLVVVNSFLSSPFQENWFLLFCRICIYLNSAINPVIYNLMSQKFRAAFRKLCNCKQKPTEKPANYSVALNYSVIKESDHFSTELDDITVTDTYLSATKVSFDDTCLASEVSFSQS
Chain of Estrogen receptor beta (Homo sapiens) (Q92731 whole entry, looked up): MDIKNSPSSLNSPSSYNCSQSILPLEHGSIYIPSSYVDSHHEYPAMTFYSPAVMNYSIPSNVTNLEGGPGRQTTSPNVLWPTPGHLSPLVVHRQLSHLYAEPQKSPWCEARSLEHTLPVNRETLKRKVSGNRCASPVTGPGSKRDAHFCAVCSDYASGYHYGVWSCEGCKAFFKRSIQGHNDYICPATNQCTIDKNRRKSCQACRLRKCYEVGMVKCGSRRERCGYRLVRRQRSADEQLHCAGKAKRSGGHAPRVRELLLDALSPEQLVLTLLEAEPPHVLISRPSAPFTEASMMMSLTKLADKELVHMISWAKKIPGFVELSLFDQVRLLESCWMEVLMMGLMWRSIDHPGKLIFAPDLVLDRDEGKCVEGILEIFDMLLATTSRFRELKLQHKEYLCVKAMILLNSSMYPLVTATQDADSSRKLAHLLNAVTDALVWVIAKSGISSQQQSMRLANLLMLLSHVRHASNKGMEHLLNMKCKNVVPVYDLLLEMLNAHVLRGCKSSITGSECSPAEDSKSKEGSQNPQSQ
Chain of Progesterone receptor (Homo sapiens) (P06401 whole entry, looked up): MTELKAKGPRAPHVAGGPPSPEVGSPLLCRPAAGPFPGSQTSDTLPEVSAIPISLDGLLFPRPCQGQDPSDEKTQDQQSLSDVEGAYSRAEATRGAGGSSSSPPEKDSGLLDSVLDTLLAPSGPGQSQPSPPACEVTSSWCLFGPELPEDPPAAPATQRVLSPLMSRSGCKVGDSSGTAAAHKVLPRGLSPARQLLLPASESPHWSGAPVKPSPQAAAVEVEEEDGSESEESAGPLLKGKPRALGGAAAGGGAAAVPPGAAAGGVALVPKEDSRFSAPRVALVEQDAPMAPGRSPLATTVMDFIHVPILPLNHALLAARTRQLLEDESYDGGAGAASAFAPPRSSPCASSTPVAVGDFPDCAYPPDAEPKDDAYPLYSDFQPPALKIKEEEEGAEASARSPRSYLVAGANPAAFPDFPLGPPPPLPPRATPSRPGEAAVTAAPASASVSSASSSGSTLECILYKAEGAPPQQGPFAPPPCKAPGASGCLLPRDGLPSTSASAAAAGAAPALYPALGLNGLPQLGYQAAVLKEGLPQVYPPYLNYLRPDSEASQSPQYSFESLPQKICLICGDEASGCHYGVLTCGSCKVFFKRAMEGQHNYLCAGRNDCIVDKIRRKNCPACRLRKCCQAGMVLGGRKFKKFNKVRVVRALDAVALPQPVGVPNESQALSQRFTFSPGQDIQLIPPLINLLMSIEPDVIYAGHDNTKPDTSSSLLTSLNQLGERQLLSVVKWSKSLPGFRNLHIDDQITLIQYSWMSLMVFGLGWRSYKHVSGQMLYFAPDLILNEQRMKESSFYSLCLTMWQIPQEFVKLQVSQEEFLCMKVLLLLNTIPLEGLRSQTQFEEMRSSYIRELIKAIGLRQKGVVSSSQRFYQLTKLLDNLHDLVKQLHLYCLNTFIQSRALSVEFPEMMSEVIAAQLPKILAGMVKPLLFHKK
Chain of Thyrotropin receptor (Homo sapiens) (P16473 whole entry, looked up): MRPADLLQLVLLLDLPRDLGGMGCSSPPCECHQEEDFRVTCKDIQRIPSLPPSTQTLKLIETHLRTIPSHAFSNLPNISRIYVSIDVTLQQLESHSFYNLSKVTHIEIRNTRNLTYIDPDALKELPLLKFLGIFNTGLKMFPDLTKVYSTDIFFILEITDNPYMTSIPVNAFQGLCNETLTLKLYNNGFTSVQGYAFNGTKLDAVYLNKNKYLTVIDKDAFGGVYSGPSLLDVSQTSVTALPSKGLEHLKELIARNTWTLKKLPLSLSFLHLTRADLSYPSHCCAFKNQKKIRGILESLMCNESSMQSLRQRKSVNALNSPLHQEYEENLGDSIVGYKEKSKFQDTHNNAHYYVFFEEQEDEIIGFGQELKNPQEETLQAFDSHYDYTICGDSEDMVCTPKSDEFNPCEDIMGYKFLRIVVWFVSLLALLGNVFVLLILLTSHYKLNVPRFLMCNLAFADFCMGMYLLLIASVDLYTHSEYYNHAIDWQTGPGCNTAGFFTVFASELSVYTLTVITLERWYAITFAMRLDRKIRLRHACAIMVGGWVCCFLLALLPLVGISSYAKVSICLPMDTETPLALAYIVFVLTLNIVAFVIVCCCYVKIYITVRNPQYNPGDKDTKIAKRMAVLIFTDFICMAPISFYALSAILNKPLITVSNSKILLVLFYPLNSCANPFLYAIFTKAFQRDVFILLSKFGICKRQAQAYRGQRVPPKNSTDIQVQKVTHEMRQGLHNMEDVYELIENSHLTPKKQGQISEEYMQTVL

With `CCCCCCCCP(=O)(O)O`, the Potency entry in test [1], in test [2], in test [3], in test [4], in test [5] and in test [6] was “inactive” each time. Also, the Potency entry in test [8], in test [9], in test [10], in [11], in test [13] and in test [14] was “inactive” in each case. The Potency result in test [16] is “inactive”. For the same compound, the result in test [7], in test [15] and in [17] was inactive. For the same compound, the Potency in test [12] was 27.3 µM (active).
Regarding `CCCSP(=S)(OCC)Oc1ccc(SC)cc1` (centres undefined), the Potency in test [1] is 61.1 µM (active). Further, the Potency result in test [2], in test [3], in test [4], in test [5], in test [6] and in test [18] was “inactive” each time. The Potency entry in [8], in [9], in [10], in test [19], in test [12] and in test [13] was “inactive” each time. Also, the Potency result in test [14] is “inactive”. The outcome in test [7] and in [15] was inactive.
`O=S(=O)(c1ccccc1)c1ccccc1`: the Potency entry in [1], in [2], in test [3], in [4], in test [6] and in test [8] was “inactive” in each case. For the same compound, the Potency result in [10], in test [12], in test [13], in test [14] and in test [16] was “inactive” in each case. Also, the outcome in test [7], in [15] and in [17] was inactive.
On to `O=C(CCl)CCl`, for which the Potency in test [1] is 19.3 µM (active); in [4], 63.4 µM (active) and 48.6 µM (active). The Potency result in [2], in test [3], in [5], in test [6], in test [18] and in [8] was “inactive” in each case. Besides, the Potency result in test [9], in test [10], in [11], in test [19], in test [12] and in [13] was “inactive” each time. Moreover, the Potency result in [14] and in test [16] was “inactive” each time. Further, the compound was classed as inactive in test [7] and in test [17].
Take `CCC1(CC)C(=O)NC(=O)NC1=O`: the Potency result in test [1], in [2], in test [3], in [4], in test [5] and in [6] was “inactive” in each case. Further, the Potency entry in test [18], in test [10], in test [11], in test [19], in [12] and in [13] was “inactive” in each case. For the same compound, the Potency entry in [14] and in test [16] was “inactive” each time. Further, in test [17], the call was inactive.
For the compound `CC(O)CN1CCN(CC(=O)[O-])CCN(CC(=O)[O-])CCN(CC(=O)[O-])CC1.[Gd+3]` (centres undefined), the Potency entry in [1], in [2], in test [3], in test [4], in test [5] and in [6] was “inactive” throughout. Further, the Potency entry in [18], in test [8], in test [9], in test [19], in [12] and in [13] was “inactive” in each case. Besides, the Potency result in test [14] and in test [16] was “inactive” throughout. In addition, the result in test [7], in [15] and in test [17] was inactive.
In the case of `CC(C)(C)NCC(O)c1ccccc1Cl` (centres undefined), the Potency result in [1], in test [2], in [3], in test [4], in test [5] and in test [6] was “inactive” each time. Further, the Potency entry in test [18], in [8], in [10], in [11], in test [19] and in [12] was “inactive” in each case. Besides, the Potency entry in test [13], in test [14] and in [16] was “inactive” each time. Also, in [17], the compound was called inactive.
Take `CCCCC(CC)CO[N+](=O)[O-]` (centres undefined): the Potency entry in [1], in test [2], in [3], in test [4], in [5] and in [6] was “inactive” in each case. Further, the Potency result in test [18], in [8], in [11], in test [19], in test [12] and in test [13] was “inactive” in each case. The Potency entry in [14] and in test [16] was “inactive” each time. Also, the compound was called inactive in [7] and in test [17].
